The subject of assay [1] is Staphylococcus aureus Sa2 (MRSA, cystic fibrosis isolate). Nature of the assay: growth reduction vs untreated control (OD550); higher = stronger antibacterial activity. The note with it: 0.1 mM; 24 h. The protocol: (§1)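 Single-dose screen of the MedChem Express Drug Repurposing Library (0.1 mM, 1% DMSO) against planktonic MRSA S. aureus Sa2 (CF isolate) in TSB in 96-well plates, 37 °C aerobic, 24 h. Assays were run in triplicate and repeated twice.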

The test system is the same in assay [2]. Briefly: growth reduction vs untreated control (viable cell count); higher = stronger antibacterial activity; extreme values may be limits of the assay. The conditions noted are these: 0.1 mM; 24 h. On the procedure:
as §1

Structures can show the parent of a compound that is named as a salt.

With `CC1(C)CC[C@]2(NC(=O)C(C)(F)F)CC[C@]3(C)[C@H](C(=O)C=C4[C@@]5(C)C=C(C#N)C(=O)C(C)(C)[C@@H]5CC[C@]43C)[C@@H]2C1` [Omaveloxolone], the growth reduction in assay [1] and in assay [2] was 100% each time.

In the case of `Clc1ccc(CCC(Cn2ccnc2)Sc2c(Cl)cccc2Cl)cc1` (centres undefined) [Butoconazole (nitrate)], the growth reduction in assay [1] and in assay [2] was 100% each time.

Regarding `CSc1ccc(OCc2ncc([N+](=O)[O-])n2C)cc1` [Fexinidazole], the growth reduction in assay [1] came to 98.5%; in assay [2] it was 93%.

On to `O=C(O)Cc1ccccc1Nc1c(Cl)cccc1Cl` [Diclofenac], for which the growth reduction in assay [1] and in assay [2] was 100% in each case.

`Cc1cc(OCCCS(C)(=O)=O)cc(C)c1-c1cccc(COc2ccc3c(c2)OC[C@H]3CC(=O)O)c1` [Fasiglifam]: the growth reduction in assay [1] and in assay [2] was 100% in each case.

As to `CC(C)Nc1nc2cc(Cl)c(Cl)cc2n1[C@H]1O[C@@H](CO)[C@H](O)[C@@H]1O` [Maribavir], the figures for the growth reduction in assay [1] and in assay [2] were 92.7% and 94%, respectively.

Take `O=C(CCCCCCNC(=O)c1cnc(N(c2ccccc2)c2ccccc2)nc1)NO` [Ricolinostat]: the growth reduction in assay [1] and in assay [2] was 100% in each case.

In the case of `C=CC[C@@H]1/C=C(\C)C[C@H](C)C[C@H](OC)[C@H]2O[C@@](O)(C(=O)C(=O)N3CCCC[C@H]3C(=O)O[C@H](/C(C)=C/[C@@H]3CC[C@@H](O)[C@H](OC)C3)[C@H](C)[C@@H](O)CC1=O)[C@H](C)C[C@@H]2OC` [Tacrolimus (monohydrate)], the growth reduction in assay [1] and in assay [2] was 100% each time.

Take `C=CCNc1c(O)cc2c(O)c1C[C@@H](C)C[C@H](OC)[C@H](O)[C@@H](C)/C=C(\C)[C@H](OC(N)=O)[C@@H](OC)/C=C\C=C(/C)C(=O)N2` [Retaspimycin (Hydrochloride)]: the growth reduction in assay [1] and in assay [2] was 100% each time.

As to `CCCCCCCCCCCCN1CCCCCC1=O` [Laurocapram], the growth reduction in assay [1] and in assay [2] was 100% in each case.

Consider `COc1ccc(CN2CCN(C(c3ccc(F)cc3)c3ccc(F)cc3)CC2)c(OC)c1OC` [Lomerizine dihydrochloride], for which the figures for the growth reduction in assay [1] and in assay [2] were 100% and 98%, respectively.

As to `C[C@H](Nc1cc(-c2cnn(C)c2)cc(Nc2cnccn2)n1)c1ccc(F)cc1` [Ilginatinib (maleate)], the growth reduction worked out at 100% in assay [1] and 95% in assay [2].

With `O=c1oc2ccccc2c(O)c1Cc1c(O)c2ccccc2oc1=O` [Dicoumarol], the growth reduction in assay [1] and in assay [2] was 100% throughout.

Take `COC(=O)/C=C/C(=O)OCCN1C(=O)CCC1=O` [Diroximel fumarate]: the growth reduction in assay [1] and in assay [2] was 100% throughout.

For `CNCc1ccc(C)c(NC(=O)c2ccc(Nc3nc(-c4ccccc4)c4ccccc4n3)cc2)c1`, the growth reduction in assay [1] and in assay [2] was 100% in each case.

Take `NC(N)=NC(=O)c1nc(Cl)c(N2CCCCCC2)nc1N` [5-(N,N-Hexamethylene)-amiloride]: the growth reduction in assay [1] and in assay [2] was 100% in each case.

Regarding `CC1(C)CC=C(c2nc(C3CC(C)(C)OC(C)(C)C3)ccc2NC(=O)c2nc(C#N)c[nH]2)CC1` [Edicotinib], the figures for the growth reduction in assay [1] and in assay [2] were 99.3% and 100%, respectively.

Consider `COc1cc2c(Oc3ccc(NC(=O)C4(C(=O)Nc5ccc(F)cc5)CC4)cc3F)ccnc2cc1OCCCN1CCOCC1` [Foretinib], for which the growth reduction in assay [1] stood at 94.8%; in assay [2], 99%.

Turning to `CC(=C(CCOC(=O)C(C)C)SSC(CCOC(=O)C(C)C)=C(C)N(C=O)Cc1cnc(C)nc1N)N(C=O)Cc1cnc(C)nc1N` (stereo in doubt) [Sulbutiamine], the growth reduction in assay [1] and in assay [2] was 97% in each case.

Consider `CCCCCCCC/C=C/CCCCCCCC(=O)OC[C@H]1O[C@@H](n2ccc(N)nc2=O)C(F)(F)[C@@H]1O` [Gemcitabine (elaidate)], for which the growth reduction in assay [1] and in assay [2] was 100% throughout.

As to `O=C1NCCN1CCN1CCC(c2cn(-c3ccc(F)cc3)c3ccc(Cl)cc23)CC1` [Sertindole], the results for the growth reduction in assay [1] and in assay [2] were 93.6% and 97%, respectively.

In the case of `CN1CCN(c2ccc3nc(-c4c(N)c5c(F)cccc5[nH]c4=O)[nH]c3c2)CC1` [Dovitinib (lactate)], the results for the growth reduction in assay [1] and in assay [2] were 96% and 99%, respectively.

`Clc1ccc(C(c2ccccc2Cl)C(Cl)Cl)cc1` (centres undefined) [Mitotane]: the growth reduction in assay [1] and in assay [2] was 100% in each case.

Take `CC1(C)CCC(C)(C)c2cc(NC(=O)c3ccc(C(=O)O)cc3)ccc21` [Tamibarotene]: the growth reduction worked out at 95.5% in assay [1] and 100% in assay [2].

For `O=C(NC[C@H]1CN(c2ccc(N3CCOCC3=O)cc2)C(=O)O1)c1ccc(Cl)s1` [Rivaroxaban], the growth reduction in assay [1] and in assay [2] was 100% throughout.

For the compound `O=C(O)CCCc1cc2cc(Cl)ccc2n1S(=O)(=O)c1ccc2ncsc2c1` [Lanifibranor], the growth reduction in assay [1] is 99.1%; in assay [2], 99%.

Consider `COCCNCc1ccc(-c2cc3nccc(Oc4ccc(NC(=O)C5(C(=O)Nc6ccc(F)cc6)CC5)cc4F)c3s2)nc1` [Sitravatinib], for which the growth reduction in assay [1] and in assay [2] was 100% in each case.

Regarding `COc1cc(NC(C)CCCN)c2ncccc2c1` (centres undefined) [Primaquine (Diphosphate)], the growth reduction in assay [1] came to 91.2%; in assay [2], 94%.

Consider `Nc1ccn([C@@H]2O[C@H](CO)[C@@H](O)C2(F)F)c(=O)n1` [Gemcitabine (hydrochloride)], for which the growth reduction in assay [1] and in assay [2] was 100% throughout.

Take `CCOC(=O)[C@H](CCc1ccccc1)N[C@@H](C)C(=O)N1[C@H](C(=O)O)C[C@@H]2CCC[C@@H]21` [Ramipril]: the growth reduction in assay [1] was determined as 92.1%; in assay [2] it was 92%.

Regarding `CCOc1cc2ncc(C#N)c(Nc3ccc(F)c(Cl)c3)c2cc1NC(=O)/C=C/CN(C)C` [Pelitinib], the values for the growth reduction in assay [1] and in assay [2] were 90.6% and 97%, respectively.

For the compound `O=C(NC1CCN(CCCCC2(C(=O)NCC(F)(F)F)c3ccccc3-c3ccccc32)CC1)c1ccccc1-c1ccc(C(F)(F)F)cc1` [Lomitapide], the growth reduction in assay [1] and in assay [2] was 100% each time.

Turning to `C[C@H](Nc1cc(-c2cnn(C)c2)cc(Nc2cnccn2)n1)c1ccc(F)cc1` [Ilginatinib], the growth reduction in assay [1] was 100%; in assay [2], 94%.

On to `Cc1ncc(NC(=O)c2ccc(CN3CCN(C)CC3)c(C(F)(F)F)c2)cc1Nc1nccc(-c2cccnc2)n1` [Flumatinib], for which the growth reduction in assay [1] and in assay [2] was 100% each time.

`O=C(c1ccc(F)c(F)c1Nc1ccc(I)cc1F)N1CC(O)([C@@H]2CCCCN2)C1` [Cobimetinib]: the growth reduction in assay [1] and in assay [2] was 100% throughout.

`C[C@@H](NCCCc1cccc(C(F)(F)F)c1)c1cccc2ccccc12` [Cinacalcet (hydrochloride)]: the growth reduction in assay [1] and in assay [2] was 100% in each case.

For the compound `CCCCCc1ccc(C=CC(=O)Nc2ccccc2C(=O)O)cc1` [N-(p-amylcinnamoyl) Anthranilic Acid], the growth reduction in assay [1] and in assay [2] was 100% throughout.

Turning to `CNC(=O)c1cc(Oc2ccc(NC(=O)Nc3ccc(Cl)c(C(F)(F)F)c3)c(F)c2)ccn1` [Regorafenib (monohydrate)], the growth reduction was 100% in assay [1] and 98% in assay [2].

On to `CCCc1nc2c(C)cc(-c3nc4ccccc4n3C)cc2n1Cc1ccc(-c2ccccc2C(=O)O)cc1` [Telmisartan], for which the growth reduction worked out at 91.8% in assay [1] and 100% in assay [2].

Take `C[C@]1(O)C[C@@H](c2nc(-c3ccc4ccc(-c5ccccc5)nc4c3)c3c(N)nccn32)C1` [Linsitinib]: the growth reduction in assay [1] and in assay [2] was 100% in each case.

On to `Clc1ccc(C(Cn2ccnc2)OCc2ccc(Sc3ccccc3)cc2)c(Cl)c1` (centres undefined) [Fenticonazole (Nitrate)], for which the growth reduction in assay [1] and in assay [2] was 100% throughout.

As for `Cc1ccc(Sc2ccccc2N2CCNCC2)c(C)c1` [Vortioxetine (hydrobromide)], the growth reduction in assay [1] and in assay [2] was 100% throughout.

For the compound `NC(=O)N1CCC(CC(=O)N2CCC([C@H]3c4ncc(Br)cc4CCc4cc(Cl)cc(Br)c43)CC2)CC1` [Lonafarnib], the growth reduction came to 94.3% in assay [1] and 96% in assay [2].

As for `Nc1ccn([C@@H]2O[C@H](CO)[C@@H](O)C2(F)F)c(=O)n1` [Gemcitabine], the growth reduction in assay [1] and in assay [2] was 100% each time.

With `O=C(O)Cc1ccc(Cc2cc(-c3cccc(Cl)c3)nc(C(F)(F)F)c2)cc1`, the growth reduction in assay [1] and in assay [2] was 100% each time.

As to `C1=N/C2=N/c3ccc(OCCN4CCCC4)c(c3)COC/C=C/COCc3cccc(c3)C(=C1)N2` [Pacritinib], the growth reduction in assay [1] and in assay [2] was 100% in each case.

On to `O=C(NCC12CC3CC(CC(C3)C1)C2)c1cc(CCCNCCCO)ccc1Cl` [AZD9056 (hydrochloride)], for which the growth reduction in assay [1] and in assay [2] was 100% throughout.

For `CC1(C)CCC(C)(C)c2cc(Cn3cccn3)c(/C=C/c3ccc(C(=O)O)cc3)cc21` [Palovarotene], the growth reduction in assay [1] and in assay [2] was 100% each time.

With `COc1cc(/C=C/c2ccc(O)cc2)cc(OC)c1` [Pterostilbene], the growth reduction is 99.9% in assay [1] and 100% in assay [2].

Turning to `Cc1cc([C@H](C)Nc2nccc(N3C(=O)OC[C@@H]3[C@@H](C)F)n2)ncc1-c1ccnc(C(F)(F)F)c1`, the growth reduction in assay [1] was 100%; in assay [2] it was 97%.

On to `C#C[C@]1(O)CC[C@H]2[C@@H]3CCc4cc(OC)ccc4[C@H]3CC[C@@]21C` [Mestranol], for which the results for the growth reduction in assay [1] and in assay [2] were 92.6% and 93%, respectively.

As to `COc1cc2/c(=N/c3ccc(Br)cc3F)nc[nH]c2cc1OCC1CCN(C)CC1` [Vandetanib], the growth reduction in assay [1] and in assay [2] was 100% each time.

As to `CCCCCCCOc1ccc(CCC(N)(CO)CO)cc1C(F)(F)F` [Amiselimod (hydrochloride)], the growth reduction in assay [1] and in assay [2] was 100% in each case.

With `Clc1ccc(CSC(Cn2ccnc2)c2ccc(Cl)cc2Cl)cc1` (centres undefined) [Sulconazole (nitrate)], the values for the growth reduction in assay [1] and in assay [2] were 93.4% and 100%, respectively.

As for `c1ccc(-c2ccc(C(c3ccccc3)n3ccnc3)cc2)cc1` (centres undefined) [Bifonazole], the growth reduction in assay [1] and in assay [2] was 100% each time.

`CCN1CCN(c2ccc(Nc3cc(N(C)C(=O)Nc4c(Cl)c(OC)cc(OC)c4Cl)ncn3)cc2)CC1` [Infigratinib]: the growth reduction in assay [1] and in assay [2] was 100% throughout.

For the compound `Cc1cn(-c2cc(NC(=O)c3ccc(C)c(Nc4nccc(-c5cccnc5)n4)c3)cc(C(F)(F)F)c2)cn1` [Nilotinib], the growth reduction in assay [1] came out at 100%; in assay [2], 92%.

As to `OCCN1CCN(CC/C=C2/c3ccccc3Sc3ccc(Cl)cc32)CC1` [Zuclopenthixol], the growth reduction in assay [1] and in assay [2] was 100% throughout.

Turning to `CSc1ccc(C(=O)/C=C/c2cc(C)c(OC(C)(C)C(=O)O)c(C)c2)cc1` [Elafibranor], the growth reduction was 91.6% in assay [1] and 95% in assay [2].

For the compound `CN(Cc1cnc2nc(N)nc(N)c2n1)c1ccc(C(=O)N[C@@H](CCC(=O)O)C(=O)O)cc1` [Methotrexate], the growth reduction in assay [1] is 94.1%; in assay [2], 95%.

`CCOC(=O)Nc1ccc(NCc2ccc(F)cc2)nc1N` [Flupirtine (Maleate)]: the growth reduction in assay [1] came to 100%; in assay [2], 96%.

Consider `Cc1nc2c([nH]1)-c1ccccc1N(C(=O)c1ccc(NC(=O)c3ccccc3-c3ccccc3)cc1)CC2` [Conivaptan (hydrochloride)], for which the growth reduction in assay [1] was found to be 90.4%; in assay [2], 100%.
